The record followed here is PubChem BioAssay AID504834 (National Center for Advancing Translational Sciences (NCATS), 2011).

The campaign covered roughly 320,000 compounds. About 22,000 (6.9%) were called active. Inconclusive results (about 27%) are left out. The call rests on the fitted dose curve; in most records, active means well fitted inhibition curve with a large enough effect; inconclusive means small, poorly fitted or top-dose-only effect, or another doubt; inactive means no such curve, though single readings can be large or run the other way. The full list was thinned out, with actives kept by preference.
On the % scale 0 is the no-effect control and ±100 the full control effect; potency means the concentration at half of the fitted maximal effect.

This assay in a line: Primary qHTS for delayed death inhibitors of the malarial parasite plastid, 96 hour incubation. The following applies: P. falciparum luciferase reporter growth; series mostly up to 28.7 µM; activity change, negative = inhibition: at the top concentration. Put shortly: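 P. falciparum expressing integrated firefly luciferase, in erythrocytes at 2% hematocrit, 0.05% parasitemia, incubated with compounds 96 h at 37 C, 5% CO2. Growth inhibition read as loss of luminescence; two-generation exposure targets delayed-death apicoplast inhibitors.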
On the technique in general: In qHTS, concentration-response curves come from the screen itself.
In the case of `CC1(C)O[C@@H]2[C@H](O1)[C@@H](COS(=O)(=O)O)O[C@H]2n1cnc2c(=O)[nH]cnc21`, the “activity change, negative = inhibition” value was 34.3% (inactive).
Still for that read-out and setting: to `CCN(CC(=O)NCc1ccco1)S(=O)(=O)c1ccc(F)cc1` belongs 2.62% (inactive).
As to `Cc1cc(=O)oc2cc(OCC(=O)Nc3nnc(C4CC4)s3)ccc12`, the “activity change, negative = inhibition” value is 24.1% (inactive).
On the same count and under the same terms, to `COc1ccc(-c2csc(Nc3ccccn3)n2)cc1` belongs 9.84% (inactive).
Same read-out and setting: to `CC1CCCN(C(C(=O)Nc2ccc(C(C)C)cc2)c2ccc3c(c2)OCO3)C1` (stereo not drawn) belongs -56.8% (inactive).
Take `O=C(CNC(=O)c1ccc(Br)o1)NCC1CCCO1` (stereo not drawn): the “activity change, negative = inhibition” value is 9.93% (inactive).
On the same count and under the same terms, to `CCOc1ccc(C(CC(=O)O)NC(=O)C23CC4CC(CC(C4)C2)C3)cc1OC` (stereo not drawn) belongs 21.1% (inactive).
For the molecule `COCCCN(C(=O)CSCc1ccc(C)cc1)c1c(N)n(Cc2ccccc2)c(=O)[nH]c1=O`, the “activity change, negative = inhibition” value is -14% (inactive).
For the molecule `Cc1ccc(-c2noc(C3CCCN(C(=O)c4cccc(Cl)c4)C3)n2)o1` (stereo not drawn), the “activity change, negative = inhibition” value was -0.0475% (inactive).
Still for that read-out and setting: the result for `Cc1occc1C(=O)NC1CCCN(Cc2ccc(CC(C)C)cc2)C1` (stereo not drawn) reads 42.7% (inactive); that for `Cc1ccc2[nH]c3c(=O)n(Cc4ccccn4)cnc3c2c1`, -4.35% (inactive); that for `Cc1ccc(S(=O)(=O)NC(=O)Nc2nc(-c3ccc(F)c(F)c3)cs2)cc1`, 34.1% (inactive).
Consider `COc1cccc(C(=O)NNC(=O)c2cccc(F)c2)c1`, for which the Potency was 0.37 µM (active).
As to `Oc1ccccc1C1=NN(c2ccccc2)C(c2ccccc2)C1` (stereo not drawn), the Potency was 1.65 µM (active).
In the case of `O=C(Nc1cccc(F)c1)NC1CCCc2ccccc21` (stereo not drawn), the “activity change, negative = inhibition” value is -14.7% (inactive).
On the same count and under the same terms, the result for `COc1cccc(N2CC(NS(=O)(=O)c3ccc(Cl)cc3)CC2=O)c1` (stereo not drawn) reads -16% (inactive).
In the case of `CCOC(=O)c1cnc(COc2ccccc2Cl)[nH]c1=O`, the “activity change, negative = inhibition” value is 30.2% (inactive).
With `Cc1cccc(OCC(O)CN2CCN(S(=O)(=O)c3ccc(C)cc3C)CC2)c1` (stereo not drawn), the Potency was 6.57 µM (active).
`Cc1ccnc(NC(=O)CNC(=O)c2ccccc2)c1`: the “activity change, negative = inhibition” value is 112% (inactive).
With `O=c1oc2ccccc2c(CNc2ccccc2)c1[N+](=O)[O-]`, the “activity change, negative = inhibition” value was 0.143% (inactive).
Still for that read-out and setting: the result for `Cc1c(C(C)(C)O)[nH]c2ccc(C#N)cc12` reads 108% (inactive); that for `CCN1CCN(Cc2nc3c(c(=O)n(C)c(=O)n3C)n2CC(=O)c2ccccc2)CC1`, -12% (inactive).
Turning to `O=C(C1CCC1)N1CCN(S(=O)(=O)c2ccc([N+](=O)[O-])cc2)CC1`, the Potency is 10.4 µM (active).
Take `S=C(Nc1cccc(Cl)c1)Nc1ccc2c(c1)OCCO2`: the “activity change, negative = inhibition” value is 0% (inactive).
Same read-out and setting: to `CCOC(=O)CCc1c(C)c2ccc(OCc3nn[nH]n3)c(C)c2oc1=O` belongs -14.7% (inactive); to `CC(=O)Nc1ccc(NC(=O)CSc2nnnn2C2CCCCC2)cc1`, 7.18% (inactive); to `Cn1c(CNC(=O)c2ccco2)nnc1SCC(=O)N1CCN(c2ccccc2)CC1`, -1.11% (inactive).
`Cc1cccc(-c2oc3ccc(-c4ccc5c(c4)OCO5)cc3c2C#Cc2cncn2C)c1`: the Potency is 1.17 µM (active).
